Hits are enriched below; roughly 9.2% of the tested compounds scored in any of these assays.
ELG1 genotoxic = inducers of genotoxicity in HEK293T ELG1-luciferase cells; HEK293T ELG1-luciferase reporter, luminescence, 16 h; Potency, µM (series often up to 46 µM), for the others: at the highest dose activity change, positive = activation, hits mostly activators; actives 1.3% (n = 330,000); AID 504466; note: % of control where 0% means no effect; nearly all actives have a fitted effect of over 60% in size
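Screening used a luciferase reporter fused to human ELG1 in HEK293T cells. Luminescence was read on a CCD plate imager after 16 hr exposure and 30 min ONE-Glo incubation.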
ELG1 DNA repair = ELG1-dependent DNA repair inhibition. HEK293T ELG1-luciferase reporter, luminescence, 16 h; DNA damage induced by 5-fluorouridine. Potency, µM (series often up to 46.1 µM), for inactives: top-dose activity change, negative = inhibition, actives largely listed as inhibitors. actives 2.3% (n = 330,000). AID 504467; note: % is set by controls: 0 for no effect and ±100 for the full control effect; nearly all actives have a fitted effect of over 55% in size
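Cells (2,000 per well) received 5-fluorouridine plus test compound or DMSO and were incubated 16 hr at 37 °C, 5% CO2. Luciferase activity was read by luminescence 30 min after ONE-Glo addition; signal suppression marked inhibition of damage-induced ELG1 function.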
SMN2 splice up = enhancers of SMN2 splice variant expression; HEK293 SMN2-luciferase splicing reporter, luminescence, 30-36 h; AID 1458; Potency, µM (highest dose often 46.1 µM), for inactives: at the top dose activity change, positive = activation, usual class: activators; actives 2.8% (n = 210,000); note: % of control where 0% means no effect; nearly all actives have a fitted effect of over 55% in size
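qHTS luciferase splicing reporter: luminescence rises when SMN2 exon 7 is included in transfected HEK293 cells. Compound exposure lasted 30-36 h at 37C, with 4.5 mM final sodium butyrate as control, followed by a ONE-Glo read.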
FLuc counter = inhibits or activates purified firefly luciferase, miR-21 counter-screen. P08659. purified FLuc, Km substrates, luminescence inhibition. Potency, µM (top dose mostly 57.5 µM), without a hit: at the highest dose activity change, negative = inhibition, hits mostly inhibitors. actives 6.9% (n = 360,000). AID 588342;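 note: plate controls were vehicle for no effect and reference inhibitor for full effect; nearly all actives have a fitted effect of over 55% in size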
Target sequence (P08659 whole entry, looked up): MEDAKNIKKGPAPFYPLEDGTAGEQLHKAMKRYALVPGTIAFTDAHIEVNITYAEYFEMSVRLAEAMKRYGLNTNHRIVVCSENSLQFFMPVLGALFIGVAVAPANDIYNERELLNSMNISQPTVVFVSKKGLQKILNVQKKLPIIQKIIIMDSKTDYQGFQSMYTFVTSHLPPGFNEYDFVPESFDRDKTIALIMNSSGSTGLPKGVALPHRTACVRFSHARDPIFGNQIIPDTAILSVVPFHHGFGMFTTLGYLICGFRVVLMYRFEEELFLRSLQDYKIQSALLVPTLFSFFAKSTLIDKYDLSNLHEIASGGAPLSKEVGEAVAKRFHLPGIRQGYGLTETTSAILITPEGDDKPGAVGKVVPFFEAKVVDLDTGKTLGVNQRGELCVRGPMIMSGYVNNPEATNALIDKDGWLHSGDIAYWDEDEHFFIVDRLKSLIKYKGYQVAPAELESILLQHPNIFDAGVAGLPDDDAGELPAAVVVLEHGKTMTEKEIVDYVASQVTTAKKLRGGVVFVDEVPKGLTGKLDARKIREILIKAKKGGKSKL
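Purified P. pyralis luciferase (10nM final) with 10uM D-luciferin and 10uM ATP (Km levels) in 50mM Tris acetate pH 7.5, 10mM Mg acetate, 0.01% Tween-20, 0.05% BSA; qHTS 6-point titration, ~60 µM downward; luminescence read.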
Rab9 promoter act = Rab9 promoter activation; Huh7 Rab9 promoter-luciferase reporter, luminescence, 24 h; actives 2.8% (n = 320,000); AID 485297; Potency, µM (titrated, usually from 9.22 µM), without a hit: at the top dose activation, negative = inhibition, hits mostly activators; note: % of control where 0% means no effect; nearly all actives have a fitted effect of over 60% in size
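Measured in stably transfected Huh7 cells bearing a Rab9 promoter–luciferase construct: 24 h compound treatment at 37 °C, followed by luminescence detection.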
NPC1 promoter act = NPC1 promoter activation | Huh7 NPC1 promoter luciferase reporter, 24 h | Potency, µM (series often up to 9.22 µM), for inactives: at the top dose activation, usual class: activators | actives 2.4% (n = 320,000); note: % of control where 0% means no effect; nearly all actives have a fitted effect of over 60% in size
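Stably transfected Huh7 (NPC1 promoter→luciferase), 1500 cells/well in Opti-MEM + 10% FBS, 2 h settle, then compound 24 h at 37 °C. Luminescence after 10 min with Amplite reagent.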
An asterisk follows results filed as active; ? = inconclusive; / = no result shown. Calls come from the whole dose curve; as a rule, active = well fitted curve in the direction sought with a large enough effect; inconclusive = small, poorly fitted or top-dose-only effect, or another doubt; inactive = no such curve, though single readings can be large; an effect the other way counts as inactive or inconclusive. Potency is the fitted concentration of half-maximal effect.

SMILES	ELG1 genotoxic	ELG1 DNA repair	SMN2 splice up	FLuc counter	Rab9 promoter act	NPC1 promoter act
CN(C)C1=NCCN1CCc1cccc(F)c1	2%	18%	/	0%	0%	1%
COc1cc(/C=N/N=C/c2c[nH]c(=O)c(C#N)c2Nc2ccccc2)ccc1O	0%	-2%	/	-5%	-1%	0%
COc1cc(NC(=O)/C=C/c2ccccc2)c(C(=O)O)cc1OC	15%	?	/	6µM*	7%	4%
Cc1cccc(CNC(=O)CCCN2C(=O)CCn3nc(-c4cn(C)c5ccccc45)cc32)c1	/	/	/	-1%	/	/
CCOC(=O)c1c(C)[nH]c(N=Nc2ccccc2Cl)c1C	?	?	/	12µM*	?	?
Cc1cccc(-c2cc(N)n(-c3ccccc3)n2)c1	?	?	11µM*	4.3µM*	0.79µM*	1.3µM*
CCOC(=O)c1ccc(S(=O)(=O)N2CC(=O)Nc3ccccc32)cc1	3%	-5%	/	-4%	-2%	-3%
CCN(Cc1ccncc1)C(=O)C1CCC(=O)N(Cc2ccc(Cl)cc2)C1 (stereo not given)	6%	1%	/	1%	10%	-1%
O=C(Nc1ccc(N2CCOCC2)cc1)c1cc2ccccc2o1	?	?	2.8µM*	5.4µM*	1.8µM*	3.5µM*
CC(=O)N(/N=C1\Sc2ccccc2C1=O)c1ccccc1	?	?	14µM*	?	23%	23%
CC(=O)NCCc1nc2cc(NC(=O)c3cccc([N+](=O)[O-])c3)ccc2n1C	?	?	/	?	2.8µM*	2.8µM*
CCNC(=O)NC(=O)CSc1ccccc1F	2%	0%	5%	5%	-3%	-4%
N#Cc1ccc(CN2CC3(CCN(C(=O)c4cnccn4)CC3)C2)cc1	/	/	0%	/	/	/
Cc1ccc(C)c(-n2c(-c3ccc(Br)cc3)csc2=NC(=O)c2ccccc2F)c1	-10%	12µM*	/	1%	-3%	0%
O=C(Nc1cccnc1Cl)C1CCCN(c2ncnc3c2nc2n3CCCCC2)C1 (stereo not given)	-5%	15µM*	/	-1%	-4%	-6%
CC1CCN(c2oc(-c3cccc4ccccc34)nc2C#N)CC1	?	?	11µM*	?	?	?
CCOc1ccc(Nc2cc(C)c(C#N)c3nc4ccccc4n23)cc1	/	/	5%	1%	/	/
O=C(CSCc1cc(=O)[nH][nH]1)Nc1ccc(F)cc1	1%	9%	/	-5%	-5%	-2%
CCCCN(C)CCCNC(=O)C1CCN(c2nc3ccc(CC)cc3s2)CC1	/	/	-8%	15µM*	/	/
O=C(Nc1nnc(S(=O)(=O)N2CCc3ccccc32)s1)c1cccc(Cl)c1	/	/	/	-7%	/	/
Cn1c(=O)c2c(nc(N3CCCCC3)n2CCSc2nc3ccccc3s2)n(C)c1=O	-7%	-23%	-13%	-1%	2%	-8%
COc1ccc(-c2nsc(NC(=O)c3cccc(OC)c3)n2)cc1	/	/	-36%	11µM*	/	/
O=C(OCC(=O)c1ccccc1Cl)c1cnccn1	1%	5%	-6%	?	2%	-6%
COc1ccc(-c2nn(-c3ccccc3)cc2C(=O)NCC2CCCO2)cc1 (stereo not given)	-6%	?	/	?	3%	0%
